AI-2 QS mod: modulates the Vibrio harveyi AI-2 quorum sensing system | Vibrio harveyi JMH597 AI-2 luminescence/OD600 ratio, 9 h; stronger effect = lower value; strain lacks LuxN and CqsS sensors; 0 = neutral-control median | activity change, % at 7.5 µM | 300,000 compounds, 0.4% hits | AID 2094; in the data active = activity change below about -75%, passing the limit was not always enough;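 also: luminescence divided by OD600 gain over 9 h not by final OD600 alone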
SUMO Mot1 rescue: blocks SUMOylation pathway, rescuing yeast Mot1-301 growth; 320,000 compounds, 1% hits; AID 2716; growth rescue, % at 18.8 µM; S. cerevisiae Mot1-301 growth rescue, ATP luminescence, 38.5C; percent above DMSO median, 100 means doubled;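 active = every valid replicate shows activation above 250% relative to neutral control wells; inactive = the rest, any valid replicate at or below 250%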;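 also: OY570 slx delta 5 strain wells were the positive control but not used for scaling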
AHR activator: human AHR activation | P35869 | AHR-responsive luciferase reporter cells, luminescence | activation, % at 5 µM | 320,000 compounds, 2.5% hits | AID 2796; in the data active = activation above about 47%;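 also: 0% = vehicle wells and 100% = reference agonist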
Target sequence (P35869 whole entry, looked up): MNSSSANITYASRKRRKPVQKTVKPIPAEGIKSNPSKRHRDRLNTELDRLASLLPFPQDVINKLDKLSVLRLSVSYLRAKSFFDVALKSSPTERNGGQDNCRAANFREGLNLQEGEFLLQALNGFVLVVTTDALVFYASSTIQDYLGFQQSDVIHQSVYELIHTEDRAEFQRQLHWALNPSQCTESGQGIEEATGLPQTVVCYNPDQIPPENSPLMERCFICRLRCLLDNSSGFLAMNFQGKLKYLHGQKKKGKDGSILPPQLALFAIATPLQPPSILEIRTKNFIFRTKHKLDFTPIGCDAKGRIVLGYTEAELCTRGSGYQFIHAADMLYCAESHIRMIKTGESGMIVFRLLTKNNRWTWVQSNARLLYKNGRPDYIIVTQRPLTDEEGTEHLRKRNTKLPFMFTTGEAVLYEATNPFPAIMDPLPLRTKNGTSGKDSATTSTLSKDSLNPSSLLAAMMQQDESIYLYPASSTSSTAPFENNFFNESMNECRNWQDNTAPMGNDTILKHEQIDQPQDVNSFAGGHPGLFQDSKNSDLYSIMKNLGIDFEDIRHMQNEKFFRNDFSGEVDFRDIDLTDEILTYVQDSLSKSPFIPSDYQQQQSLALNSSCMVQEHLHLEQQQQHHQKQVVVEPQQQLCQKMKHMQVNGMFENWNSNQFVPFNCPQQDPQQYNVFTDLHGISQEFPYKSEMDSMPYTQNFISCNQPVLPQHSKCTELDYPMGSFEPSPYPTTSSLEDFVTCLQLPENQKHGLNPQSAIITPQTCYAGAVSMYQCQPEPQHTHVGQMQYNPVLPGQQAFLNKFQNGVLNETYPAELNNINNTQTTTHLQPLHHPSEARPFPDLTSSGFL
GRIN3A LBD mod: modulates the human NR3A ligand-binding domain; 340,000 compounds, 2.5% hits; NR3A LBD differential scanning fluorimetry, Tm shift; 0% = protein alone, 100% = glycine-bound protein; Tm shift relative to glycine control, % at 25 µM;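 active = melting temperature shift of at least 10% of the positive control shift, at one fixed dose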
NTR1 ag: NTR1 (human) agonism; NTR1-U2OS beta-arrestin-GFP spot imaging, agonist mode; 330,000 compounds, 0.17% hits; activation, % at 20 µM; P30989;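 active = activation at or above 40% of the spot to cytoplasm intensity ratio, with at least 20 cells analyzed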;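 also: 0% = DMSO without peptide and 100% = 100 nM NTR1 peptide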
H9c2 protect: modulators protecting cardiomyocytes from myocardial damage. H9c2 cardiomyocytes, H2O2 injury protection, ATPLite, 2 h. protection from H2O2 cell death, % at 20 µM. 360,000 compounds, 0.63% hits;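 active = compounds giving at least 50% protection of heart cells from peroxide-induced death in the single-dose screen, raw or plate-pattern-corrected value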;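 also: 0% = DMSO wells with peroxide and 100% = DMSO wells without peroxide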
* hit, by the source's call; / = not tested or not shown. An excerpt weighted towards active compounds, which were near 6.2% of everything screened.

SMILES	AI-2 QS mod	SUMO Mot1 rescue	AHR activator	GRIN3A LBD mod	NTR1 ag	H9c2 protect
O=C(CSc1nnc(NC(=O)c2ccccc2Cl)s1)Nc1ccc2c(c1)oc1ccccc12	44	-19	30	/	51*	/
O=C(COC(=O)Cc1n[nH]c(=O)c2ccccc12)Nc1c(Br)cc([N+](=O)[O-])cc1Br	/	/	/	1	/	97*
COc1ccc(OCC(=O)Nc2nc3c(s2)CCCC3)cc1	4	/	1	-1	-1	-4
CNC(=O)c1ccccc1NC(=O)C1CC(=O)N(C(C)C)C1 (stereo not drawn)	15	-10	1	-1	-2	9
Cc1cc(OCCn2ccnc2)ccc1C(C)C	19	/	64*	0	0	-11
COc1ccc(-c2nc(C#N)c(NCCCn3ccnc3)o2)cc1OC	2	3	70*	0	0	-1
Cc1ccc(-n2c(-c3ccco3)nc3c(cnn3-c3ccccc3C)c2=O)cc1	14	-13	5	2	1	11
Cc1ccc(C)c(N2CCN(C(=S)NC3CCCCC3)CC2)c1	20	-11	0	0	0	-3
Cc1nc2cc(NC(=O)c3ccc(Br)s3)ccc2s1	2	272	31	25*	5	-17
O=C(NC(=S)N1CCN(c2ccccn2)CC1)c1ccccc1	10	7	-1	4	0	-3
COc1cccc(C2/C(=C(\O)c3ccc4c(c3)OCCO4)C(=O)C(=O)N2Cc2cccnc2)c1 (stereo not drawn)	-2	-22	4	-3	0	3
COc1ccc(C(=O)NC(=S)Nc2nc(-c3ccc(OC)c(Br)c3)cs2)cc1Br	36	-4	1	1	0	-1
CC(C)NC(=O)Nc1cccc2c1O[C@H](CN(C)C(=O)NC1CCCCC1)[C@H](C)CN([C@H](C)CO)C2=O	/	26	0	-4	-1	4
Cc1c(N=O)c(-c2ccccc2)n(O)[n+]1[O-]	/	/	/	/	/	3
COc1ccc(C(c2c(O)nc(SC)n(C)c2=O)c2c(O)nc(SC)n(C)c2=O)cc1O	-89*	-21	0	6	-2	2
COc1ccc(C(=O)Nc2nnc(-c3cccs3)s2)cc1	3	9	67*	2	2	9
Cc1cccc(C)c1NC(=O)COC(=O)c1ccc([N+](=O)[O-])o1	29	280	-1	-4	1	9
COc1ccc(/C(N)=N/OC(=O)Cc2cccs2)cc1	-67	9	-5	11*	0	-4
Cc1cc2c(cc1S(=O)(=O)N1CCN(c3ccccc3)CC1)OCC(=O)N2	16	1	1	4	2	1
O=C(COC(=O)Cc1ccc(Cl)cc1)Nc1c(F)cccc1F	17	6	4	0	3	1
Nc1cc(N2CCOCC2)c(Cl)cc1[N+](=O)[O-]	11	0	2	2	0	0
CC(OC(=O)c1ccc(Br)o1)C(=O)NCC1CCCCC1 (stereo not drawn)	/	135	-1	0	-1	-5
O=C(NCCc1csc(-c2cccnc2)n1)c1ccc(Br)o1	22	172	65*	4	-2	-6
COc1ccc(-c2cc(C(=O)N3CCCC(C(F)(F)F)C3)c3ccccc3n2)cc1OC (stereo not drawn)	19	1	42	18*	2	5
Cc1[nH]c2ccccc2c1C(=O)COC(=O)c1c(-c2c(F)cccc2Cl)noc1C	10	-2	5	29*	9	-8
SMILES	AI-2 QS mod	SUMO Mot1 rescue	AHR activator	GRIN3A LBD mod	NTR1 ag	H9c2 protect
COc1ccc(NC(=O)c2ccc3c(c2)OCO3)cc1Cl	-51	1	-2	26*	2	-16
COc1ccc(Cl)cc1NC(=O)Nc1cc(C)on1	6	2	55*	-21	1	-2
Cc1ccc(C(=O)N/N=C\c2ccc(-c3ccc(Cl)cc3)o2)cn1	2	25	8	13*	3	60*
COc1cccc(/C=C2\SC(=S)N(N3C(=O)CCCC3=O)C2=O)c1	26	-12	8	24*	4	4
COC(=O)c1ccc(N2CCOCC2)c(NC(=O)Nc2cccc(OC)c2)c1	22	241	-1	-1	0	-6
Nc1c(C(=O)N2CCCCCC2)oc2ccccc12	4	10	73*	3	4	-4

Screening results from PubChem BioAssay.
